# Results filed as inconclusive are left out. The source made the active and inactive calls. The calls were made as follows: active = hit-call score of the fitted dose curve at least 0.9, where 1 is the maximum; inconclusive = response in the unintended direction; inactive = score below 0.9.
# How the values were obtained:
# [1] = biological target: human AMP-activated Protein Kinase, alpha 1 (AMPKa1), PRKAA1 (gene 5562) (UniProt Q13131); assay: NVS_ENZ_hAMPKa1: NovaScreen (NVS) Enzymatic Assay for human AMP-activated Protein Kinase, alpha 1 (AMPKa1) (AID 2283130)
# Outline: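 Compounds were screened in duplicate at 25 uM, and those reaching ~30% inhibition were titrated up to 50 uM. The enzyme was recombinant human AMPKα1, and kinase turnover was read by fluorescence/mobility shift 1 h post-dosing as loss of signal versus DMSO.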
# [2] = biological target: human Aurora Kinase A - serine/threonine-protein Kinase 6 (AurA), AURKA (gene 6790) (UniProt O14965); assay: NVS_ENZ_hAurA: NovaScreen (NVS) Enzymatic Assay for human Aurora Kinase A - serine/threonine-protein Kinase 6 (AurA) (AID 2283142)
# Outline: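 Recombinant human AurA activity read by fluorescence after mobility-shift separation of product from substrate; 1 hour incubation. Chemicals first run in duplicate at 25 uM, then concentration series to 50 uM if over threshold; fitted relative to DMSO.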
# [3] = biological target: human p21 Activated Kinase 4 (PAK4), PAK4 (gene 10298) (UniProt O96013); assay: NVS_ENZ_hPAK4: NovaScreen (NVS) Enzymatic Assay for human p21 Activated Kinase 4 (PAK4) (AID 2283189)
# Outline: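 Extracted PAK4 enzyme activity read by fluorescence with mobility-shift separation 1 h after chemical addition. Duplicate single-concentration screen at 25 uM, DMSO as negative control.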
# PPP2CA (gene 5515) = PPP2CA (gene 5515) (UniProt P67775); assay: NVS_ENZ_hPPP2CA: NovaScreen (NVS) Enzymatic Assay for human Protein Phosphatase 2 Aatalytic subunit Alpha (PPP2CA) (AID 2283199)
# Outline: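 Cell-free phosphatase activity: fluorescent substrate turnover by recombinant human enzyme, resolved by mobility shift at 1.33 h. Compounds passing the 25 uM duplicate primary screen were rerun in singleton series with a 50 uM top concentration.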
# [4] = biological target: human Phosphatase and Tensin Homolog (PTEN), PTEN (gene 5728) (UniProt P60484); assay: NVS_ENZ_hPTEN: NovaScreen (NVS) Enzymatic Assay for human Phosphatase and Tensin Homolog (PTEN) (AID 2283203)
# Outline: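 Loss of fluorescent product signal after mobility-shift separation reports PTEN activity, recombinant human enzyme, 1 h after compound addition. Single 25 uM duplicate screen, then concentration-response on actives; DMSO baseline.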
# [5] = biological target: human Protein Tyrosine Phosphatase Non-receptor Type 2 (PTPN2), PTPN2 (gene 5771) (UniProt P17706); assay: NVS_ENZ_hPTPN2: NovaScreen (NVS) Enzymatic Assay for human Protein Tyrosine Phosphatase Non-receptor Type 2 (PTPN2) (AID 2283207)
# Outline: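 Activity measured as fluorescence after mobility-shift separation of substrate and product, 1 h after compound. Duplicate single-point 25 uM primary testing, concentration series for actives; inhibition scored as signal loss relative to DMSO baseline.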
# [6] = biological target: human Raf-1 Proto-Oncogene, serine/threonine Kinase (RAF1), RAF1 (gene 5894) (UniProt P04049); assay: NVS_ENZ_hRAF1: NovaScreen (NVS) Enzymatic Assay for human Raf-1 Proto-Oncogene, serine/threonine Kinase (RAF1) (AID 2283216)
# Outline: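 Single-point screening at 25 uM (duplicate), followed by singleton concentration-response to 50 uM maximum for chemicals exceeding threshold. Enzyme activity from fluorescent substrate-product mobility-shift separation after 1 h, relative to DMSO.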
# [7] = biological target: rat Corticotropin Releasing Factor Receptor (CRF), Crhr1 (gene 58959) (UniProt P35353); assay: NVS_GPCR_rCRF: NovaScreen (NVS) G Protein-Coupled Receptor Assay for rat Corticotropin Releasing Factor Receptor (CRF) (AID 2283300)
# Outline: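 Single-concentration (25 uM, duplicate) radioligand binding on rat cortical membrane preparations, counted by scintillation after 2 h. Activity scored as signal loss relative to DMSO negative control.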
# [8] = biological target: human Acetylcholinesterase (AChE), ACHE (gene 43) (UniProt P22303); assay: NVS_ENZ_hAChE: NovaScreen (NVS) Enzymatic Assay for human Acetylcholinesterase (AChE) (AID 2283129)
# Outline: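 Actives from a duplicate single-point screen (25 uM) were followed up in concentration series. Enzyme activity read by absorbance (colorimetric) 0.33 hour after dosing, cell-free, normalized to DMSO, with loss of signal scored.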
# [9] = biological target: rat Acetylcholinesterase (AChE), Ache (gene 83817) (UniProt P37136); assay: NVS_ENZ_rAChE: NovaScreen (NVS) Enzymatic Assay for rat Acetylcholinesterase (AChE) (AID 2283233)
# Outline: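 Compounds first screened at 25 uM in duplicate, then those passing threshold tested in concentration series up to 50 uM, against AChE from rat brain membranes. Enzyme activity read by absorbance at 0.33 h; inhibition scored versus DMSO.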
# [10] = biological target: Bile acid receptor (Homo sapiens) (UniProt Q96RI1); assay: NVS_NR_hFXR_Agonist: NovaScreen (NVS) Nuclear Receptor Binding Assay for human Farnesoid X Receptor Agonism (FXR) (AID 2283347)
# Outline: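 Agonist-mode FXR assay read by time-resolved FRET 1 h after compound addition, using isolated human receptor protein without cells. Duplicate 25 uM single-point primary screen, concentration series for confirmed actives; DMSO as baseline.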
# [11] = biological target: human Matrix Metalloproteinase-1 (MMP1), MMP1 (gene 4312) (UniProt P03956); assay: NVS_ENZ_hMMP1: NovaScreen (NVS) Enzymatic Assay for human Matrix Metalloproteinase-1 (MMP1) (AID 2283181)
# Outline: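 Cell-free fluorescent substrate assay of human MMP1, read after 1 h. A single 25 uM duplicate screen was followed by concentration series to a maximum of 50 uM for actives meeting threshold; inhibition analysed against DMSO baseline.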
# [12] = system: rat Monoamine Oxidase, MAO-A, Central (MAOAC), gene 29253; assay: NVS_ENZ_rMAOAC: NovaScreen (NVS) Enzymatic Assay for rat Monoamine Oxidase, MAO-A, Central (MAOAC) (AID 2283243);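 also: potency refers to inhibition seen as signal drop below DMSO baseline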
# Outline: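 Enzyme from rat brain, cell-free radiodetection format. Counts taken at 1.5 h; activity fitted against DMSO baseline, loss of signal marking inhibition. Confirmatory concentration series followed the 25 uM duplicate screen.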
# [13] = biological target: Norway rat Vesicular Monoamine Transporter (VMAT2), neurotransmitter transporter, Slc18a2 (gene 25549) (UniProt Q01827); assay: NVS_TR_rVMAT2: NovaScreen (NVS) Transporter Assay for Norway rat Vesicular Monoamine Transporter (VMAT2), neurotransmitter transporter (AID 2283376);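 also: actives lower the bound radioligand signal below the DMSO level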
# Outline: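 Using rat forebrain membranes, specific radioligand binding to VMAT2 was measured by filtration and scintillation counting after 1 hour. Chemicals screened at 25 uM in duplicate, actives retested in concentration series, DMSO baseline.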
# [14] = biological target: human Fibroblast Growth Factor Receptor 1 (FGFR1), FGFR1 (gene 2260) (UniProt P11362); assay: NVS_ENZ_hFGFR1: NovaScreen (NVS) Enzymatic Assay for human Fibroblast Growth Factor Receptor 1 (FGFR1) (AID 2283159)
# Outline: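 Cell-free recombinant kinase with fluorescent substrate, product separated by electrophoretic mobility shift; read 1 hour after dosing, loss of signal relative to DMSO. Initial screen in duplicate at 25 uM, actives followed in concentration series.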
# [15] = biological target: human IkappaB Kinase alpha (IKKa), CHUK (gene 1147) (UniProt O15111); assay: NVS_ENZ_hIKKa: NovaScreen (NVS) Enzymatic Assay for human IkappaB Kinase alpha (IKKa) (AID 2283167)
# Outline: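 Compounds first run in duplicate at 25 uM, those meeting threshold (e.g. 30% inhibition) retested to maximum 50 uM. Enzyme activity of recombinant IKKa measured by fluorescence with electrophoretic mobility shift separation, 1 hour post-dosing, DMSO baseline.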
# [16] = biological target: bovine Gamma-Aminobutyric Acid Type A Receptor BDZ, alpha 1 site (GABARa1), GABRA1 (gene 780973) (UniProt P08219); assay: NVS_LGIC_bGABARa1: NovaScreen (NVS) Ligand-Gated Ion Channel Assay for bovine Gamma-Aminobutyric Acid Type A Receptor BDZ, alpha 1 site (GABARa1) (AID 2283321)
# Outline: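 Bovine cortex membrane preparation, benzodiazepine site on GABA-A alpha1; specific radioligand displacement read after 0.75 h by filtration and scintillation. Screen at 25 uM, then singleton titrations up to 50 uM; DMSO baseline.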
# Chain of human AMP-activated Protein Kinase, alpha 1 (AMPKa1), PRKAA1 (gene 5562) (Q13131 whole entry, looked up): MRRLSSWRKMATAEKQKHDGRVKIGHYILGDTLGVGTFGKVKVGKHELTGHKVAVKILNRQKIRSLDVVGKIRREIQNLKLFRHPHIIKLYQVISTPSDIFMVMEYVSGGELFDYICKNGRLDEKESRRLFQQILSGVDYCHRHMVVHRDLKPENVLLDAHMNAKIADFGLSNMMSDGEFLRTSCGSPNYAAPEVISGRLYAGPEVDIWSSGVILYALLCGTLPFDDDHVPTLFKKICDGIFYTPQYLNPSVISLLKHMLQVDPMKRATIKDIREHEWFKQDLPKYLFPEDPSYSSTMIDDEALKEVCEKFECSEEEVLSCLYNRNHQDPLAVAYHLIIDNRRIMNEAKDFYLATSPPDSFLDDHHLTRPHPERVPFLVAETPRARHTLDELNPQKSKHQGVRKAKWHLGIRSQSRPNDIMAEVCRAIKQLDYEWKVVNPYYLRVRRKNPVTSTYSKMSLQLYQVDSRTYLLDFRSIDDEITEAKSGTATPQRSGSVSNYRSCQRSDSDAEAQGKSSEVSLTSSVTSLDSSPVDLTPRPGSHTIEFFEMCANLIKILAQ
# Chain of human Acetylcholinesterase (AChE), ACHE (gene 43) (P22303 whole entry, looked up): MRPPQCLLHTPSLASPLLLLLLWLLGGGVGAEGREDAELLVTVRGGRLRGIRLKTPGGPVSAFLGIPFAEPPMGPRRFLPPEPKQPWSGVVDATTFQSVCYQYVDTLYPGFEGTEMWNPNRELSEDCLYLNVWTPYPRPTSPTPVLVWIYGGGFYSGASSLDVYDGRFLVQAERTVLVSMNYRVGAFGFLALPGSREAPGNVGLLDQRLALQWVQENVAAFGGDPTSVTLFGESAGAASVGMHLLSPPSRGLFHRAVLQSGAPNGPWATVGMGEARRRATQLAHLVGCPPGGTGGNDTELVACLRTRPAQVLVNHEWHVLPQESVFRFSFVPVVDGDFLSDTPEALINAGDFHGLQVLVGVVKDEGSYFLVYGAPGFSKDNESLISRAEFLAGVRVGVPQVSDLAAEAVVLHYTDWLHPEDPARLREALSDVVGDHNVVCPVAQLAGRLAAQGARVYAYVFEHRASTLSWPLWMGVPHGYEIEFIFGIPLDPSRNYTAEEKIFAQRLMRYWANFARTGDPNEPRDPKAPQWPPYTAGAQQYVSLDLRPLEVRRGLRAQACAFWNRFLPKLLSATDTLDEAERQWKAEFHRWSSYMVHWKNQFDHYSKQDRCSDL
# Chain of human p21 Activated Kinase 4 (PAK4), PAK4 (gene 10298) (O96013 whole entry, looked up): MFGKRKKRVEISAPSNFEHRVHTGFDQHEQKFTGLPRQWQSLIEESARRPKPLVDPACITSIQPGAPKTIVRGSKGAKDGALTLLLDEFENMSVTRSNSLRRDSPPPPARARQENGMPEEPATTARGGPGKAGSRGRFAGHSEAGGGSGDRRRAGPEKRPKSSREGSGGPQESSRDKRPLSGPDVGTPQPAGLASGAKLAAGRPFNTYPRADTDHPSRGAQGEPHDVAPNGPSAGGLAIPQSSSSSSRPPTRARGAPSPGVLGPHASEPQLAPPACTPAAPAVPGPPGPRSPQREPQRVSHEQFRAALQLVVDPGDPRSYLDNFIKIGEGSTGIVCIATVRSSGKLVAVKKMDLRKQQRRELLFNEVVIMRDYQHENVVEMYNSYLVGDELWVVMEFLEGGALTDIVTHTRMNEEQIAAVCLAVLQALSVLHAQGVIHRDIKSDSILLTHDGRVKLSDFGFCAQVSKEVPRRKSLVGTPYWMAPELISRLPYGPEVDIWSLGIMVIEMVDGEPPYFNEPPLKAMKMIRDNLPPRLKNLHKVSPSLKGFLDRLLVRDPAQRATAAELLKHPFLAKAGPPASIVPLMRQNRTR
# Chain of bovine Gamma-Aminobutyric Acid Type A Receptor BDZ, alpha 1 site (GABARa1), GABRA1 (gene 780973) (P08219 whole entry, looked up): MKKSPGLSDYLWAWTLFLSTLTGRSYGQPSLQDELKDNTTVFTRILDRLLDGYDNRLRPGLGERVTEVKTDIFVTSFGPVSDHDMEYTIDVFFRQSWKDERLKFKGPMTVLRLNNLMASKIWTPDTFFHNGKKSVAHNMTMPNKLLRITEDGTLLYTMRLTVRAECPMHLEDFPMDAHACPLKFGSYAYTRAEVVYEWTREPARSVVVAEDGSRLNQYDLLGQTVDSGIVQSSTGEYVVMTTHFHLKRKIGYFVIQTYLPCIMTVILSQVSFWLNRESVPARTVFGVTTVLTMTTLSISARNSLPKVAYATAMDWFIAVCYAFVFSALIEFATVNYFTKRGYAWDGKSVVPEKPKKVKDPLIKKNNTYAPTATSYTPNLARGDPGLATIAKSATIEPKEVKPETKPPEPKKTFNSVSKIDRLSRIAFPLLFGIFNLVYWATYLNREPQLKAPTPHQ
# Chain of human Protein Tyrosine Phosphatase Non-receptor Type 2 (PTPN2), PTPN2 (gene 5771) (P17706 whole entry, looked up): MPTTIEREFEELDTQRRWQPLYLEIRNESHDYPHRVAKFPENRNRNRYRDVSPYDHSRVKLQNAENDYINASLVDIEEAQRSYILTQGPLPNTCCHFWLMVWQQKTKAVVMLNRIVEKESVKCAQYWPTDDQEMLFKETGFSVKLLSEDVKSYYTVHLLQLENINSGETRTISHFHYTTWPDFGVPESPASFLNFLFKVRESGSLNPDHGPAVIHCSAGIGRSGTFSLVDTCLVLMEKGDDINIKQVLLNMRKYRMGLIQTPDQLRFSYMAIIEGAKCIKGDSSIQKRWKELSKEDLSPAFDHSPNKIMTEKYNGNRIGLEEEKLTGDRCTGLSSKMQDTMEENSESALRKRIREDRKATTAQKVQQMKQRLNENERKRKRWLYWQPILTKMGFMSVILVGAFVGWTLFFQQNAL
# Chain of human Matrix Metalloproteinase-1 (MMP1), MMP1 (gene 4312) (P03956 whole entry, looked up): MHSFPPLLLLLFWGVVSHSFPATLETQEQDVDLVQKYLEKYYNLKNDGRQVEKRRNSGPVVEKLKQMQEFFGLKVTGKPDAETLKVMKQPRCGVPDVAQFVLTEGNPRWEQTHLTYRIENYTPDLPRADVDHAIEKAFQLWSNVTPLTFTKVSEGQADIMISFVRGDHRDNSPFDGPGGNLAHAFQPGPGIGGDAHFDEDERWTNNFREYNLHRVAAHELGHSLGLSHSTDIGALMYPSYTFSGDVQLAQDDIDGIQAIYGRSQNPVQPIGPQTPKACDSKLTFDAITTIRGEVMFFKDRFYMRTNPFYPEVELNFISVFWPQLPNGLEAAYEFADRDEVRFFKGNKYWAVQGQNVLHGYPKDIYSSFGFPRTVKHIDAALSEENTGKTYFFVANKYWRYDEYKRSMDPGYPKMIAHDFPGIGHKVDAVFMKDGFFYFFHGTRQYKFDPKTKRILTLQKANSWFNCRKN
# Chain of rat Corticotropin Releasing Factor Receptor (CRF), Crhr1 (gene 58959) (P35353 whole entry, looked up): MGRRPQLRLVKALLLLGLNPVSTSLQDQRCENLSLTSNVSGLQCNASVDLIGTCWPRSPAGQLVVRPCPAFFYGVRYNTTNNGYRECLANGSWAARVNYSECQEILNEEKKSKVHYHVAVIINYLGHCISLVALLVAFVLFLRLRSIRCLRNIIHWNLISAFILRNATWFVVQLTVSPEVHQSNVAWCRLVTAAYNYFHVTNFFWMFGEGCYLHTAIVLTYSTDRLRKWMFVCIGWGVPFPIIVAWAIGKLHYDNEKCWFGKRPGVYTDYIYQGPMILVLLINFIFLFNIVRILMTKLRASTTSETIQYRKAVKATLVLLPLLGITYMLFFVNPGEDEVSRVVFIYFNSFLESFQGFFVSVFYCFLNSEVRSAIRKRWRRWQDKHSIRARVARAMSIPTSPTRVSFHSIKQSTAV
# Chain of human IkappaB Kinase alpha (IKKa), CHUK (gene 1147) (O15111 whole entry, looked up): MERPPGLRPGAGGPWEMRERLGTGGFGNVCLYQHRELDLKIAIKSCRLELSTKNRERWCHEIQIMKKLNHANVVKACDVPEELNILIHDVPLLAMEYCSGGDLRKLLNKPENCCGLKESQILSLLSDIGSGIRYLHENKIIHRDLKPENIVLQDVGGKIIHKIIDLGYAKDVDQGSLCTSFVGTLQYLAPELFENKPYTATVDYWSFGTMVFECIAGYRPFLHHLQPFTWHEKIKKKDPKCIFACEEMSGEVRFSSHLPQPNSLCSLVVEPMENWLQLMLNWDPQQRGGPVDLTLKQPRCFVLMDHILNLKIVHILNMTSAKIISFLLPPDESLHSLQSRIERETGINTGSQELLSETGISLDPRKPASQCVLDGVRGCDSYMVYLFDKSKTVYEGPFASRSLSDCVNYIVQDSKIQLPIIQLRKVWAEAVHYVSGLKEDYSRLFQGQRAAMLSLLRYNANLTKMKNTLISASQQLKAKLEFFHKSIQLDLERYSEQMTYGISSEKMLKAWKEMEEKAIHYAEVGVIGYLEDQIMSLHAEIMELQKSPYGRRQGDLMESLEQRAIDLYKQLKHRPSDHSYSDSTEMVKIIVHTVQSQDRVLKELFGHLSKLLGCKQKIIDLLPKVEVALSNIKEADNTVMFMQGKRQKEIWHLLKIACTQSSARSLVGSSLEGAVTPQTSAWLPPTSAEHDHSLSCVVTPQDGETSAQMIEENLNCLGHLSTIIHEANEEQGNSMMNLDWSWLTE
# Chain of human Aurora Kinase A - serine/threonine-protein Kinase 6 (AurA), AURKA (gene 6790) (O14965 whole entry, looked up): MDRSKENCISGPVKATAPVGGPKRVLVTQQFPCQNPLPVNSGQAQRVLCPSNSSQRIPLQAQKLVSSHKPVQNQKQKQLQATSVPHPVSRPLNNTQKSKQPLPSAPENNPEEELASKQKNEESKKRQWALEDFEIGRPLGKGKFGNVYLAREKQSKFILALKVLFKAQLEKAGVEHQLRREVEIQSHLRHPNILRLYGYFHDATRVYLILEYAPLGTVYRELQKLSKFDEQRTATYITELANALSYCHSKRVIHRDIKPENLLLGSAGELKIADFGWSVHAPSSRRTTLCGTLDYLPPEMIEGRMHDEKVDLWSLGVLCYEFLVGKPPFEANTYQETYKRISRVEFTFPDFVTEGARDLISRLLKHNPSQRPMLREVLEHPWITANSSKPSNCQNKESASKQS
# Chain of PPP2CA (gene 5515) (P67775 whole entry, looked up): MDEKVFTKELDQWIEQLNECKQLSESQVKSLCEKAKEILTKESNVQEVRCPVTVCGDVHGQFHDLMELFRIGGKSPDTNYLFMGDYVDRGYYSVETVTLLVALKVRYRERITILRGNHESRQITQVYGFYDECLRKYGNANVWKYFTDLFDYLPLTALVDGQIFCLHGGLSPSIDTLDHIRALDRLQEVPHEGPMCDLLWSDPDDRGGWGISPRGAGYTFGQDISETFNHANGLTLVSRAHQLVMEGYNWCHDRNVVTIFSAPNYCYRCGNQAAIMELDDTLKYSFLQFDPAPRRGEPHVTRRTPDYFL
compound,measurement,setting,value
O=C(OCCCCCOC(=O)c1ccccc1)c1ccccc1,outcome,[1],inactive
same,outcome,[2],inactive
same,outcome,[3],inactive
same,outcome,PPP2CA (gene 5515),inactive
same,outcome,[4],inactive
same,outcome,[5],inactive
same,outcome,[6],inactive
same,outcome,[7],inactive
COc1cc(C(C)C)c2c(c1)S(=O)(=O)N(COc1cc(=O)n3cccc(OCCN4CCCCC4)c3n1)C2=O,AC50,[8],5.52 µM (active)
same,AC50,[9],6.25 µM (active)
same,outcome,[10],inactive
CCOC(=O)O[C@H](C)OC(=O)c1ccc2c(c1)cc(C(=O)NC1CCN(C(C)C)CC1)n2Cc1cc(-c2ccc(Cl)s2)on1,AC50,[8],5.36 µM (active)
same,outcome,[11],inactive
same,AC50,[12],23.6 µM (active)
same,AC50,[13],5.06 µM (active)
O=C(OCCOCCOC(=O)c1ccccc1)c1ccccc1,outcome,[1],inactive
same,outcome,[14],inactive
same,outcome,[15],inactive
same,AC50,[16],1.4 µM (active)
